# Molecular target: T1, Serine/threonine-protein kinase Chk1 (Homo sapiens) (UniProt O14757);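 further: mean inhibition of CHEK1, part of the GSK PKIS profiling set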
# T1 sequence (whole entry): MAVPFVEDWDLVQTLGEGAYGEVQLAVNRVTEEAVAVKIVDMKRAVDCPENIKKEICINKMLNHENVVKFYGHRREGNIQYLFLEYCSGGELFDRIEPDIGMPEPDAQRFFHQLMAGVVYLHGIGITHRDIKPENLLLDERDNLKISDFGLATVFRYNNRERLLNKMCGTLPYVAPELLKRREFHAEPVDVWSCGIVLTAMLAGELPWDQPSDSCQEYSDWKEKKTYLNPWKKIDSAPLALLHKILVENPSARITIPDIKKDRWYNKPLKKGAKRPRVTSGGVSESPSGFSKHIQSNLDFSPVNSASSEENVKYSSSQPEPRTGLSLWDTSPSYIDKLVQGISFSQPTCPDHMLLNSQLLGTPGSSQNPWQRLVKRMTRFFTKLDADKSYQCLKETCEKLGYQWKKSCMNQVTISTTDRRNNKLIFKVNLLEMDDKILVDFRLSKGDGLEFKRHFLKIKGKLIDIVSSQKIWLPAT
# Settings: at 1 µM
row,SMILES,inhibition [%]
1,O=C(Nc1n[nH]c2cc(-c3ccccc3)ccc12)C1CC1,5.48
2,Cc1ccc(C(=O)NC2CCC2)cc1-c1ccc(C(=O)NCC2CC2)cc1,2.39
3,O=C(Nc1n[nH]c2cc(-c3cc(F)ccc3F)ccc12)C1CC1,1.41
4,CNC(=O)c1cncc(/C=C/c2c(C)cccc2C)c1,0.19
5,O=C(Nc1n[nH]c2nc(-c3ccc(O)cc3)c(Br)cc12)C1CC1,16.8
6,NS(=O)(=O)c1ccc(N/N=C2\C(=O)Nc3ccc(-c4cnco4)cc32)cc1,6.95
7,Fc1ccc(-c2ncn(CCCN3CCOCC3)c2-c2ccncc2)cc1,-1.19
8,C[C@@H](Oc1cc(-n2cnc3ccc(OCC4CCN(C)CC4)cc32)sc1C(N)=O)c1ccccc1Cl,10.4
9,CCc1ccc(Oc2nccc(-c3c(-c4ccc(F)cc4)ncn3C3CCNCC3)n2)cc1,6.62
10,COc1cccc(/C=N/Nc2ncnc3c2cnn3-c2cccc(OC)c2)c1,-1.62
11,COc1ccc2cc(-c3c(-c4ccncc4)nc(-c4ccc(S(C)(=O)=O)cc4C)n3C)ccc2c1,-3.07
12,CS(=O)(=O)CCNCc1ccc(-c2ccc3ncnc(Nc4ccc(OCc5ccccc5)c(Br)c4)c3c2)o1,1.92
13,Fc1ccc(-c2ncn(C3CCNCC3)c2-c2ccnc(Oc3ccc(Oc4ccccc4)cc3)n2)cc1,16.4
14,O=C1Nc2ccc(I)cc2C1=Cc1cc(Br)c(O)c(Br)c1,-0.68
15,COc1cc(Nc2ncc3c(C)nc(-c4cccc(Oc5ccccc5)c4)n3n2)cc(OC)c1OC,10.2
16,CN1CCN(CCCNc2nc3ccc(Oc4ccc(NC(=O)Nc5cc(C(F)(F)F)ccc5F)cc4)cc3[nH]2)CC1,0.8
17,COc1cc(Nc2ncc(-c3ccccc3)o2)cc(OC)c1OC,5.64

row,SMILES,inhibition [%]
1,COc1ccc(C2=C(N3CCc4ccccc43)C(=O)NC2=O)cc1,3.47
2,Cc1ccc(C(=O)NC(C)C)cc1-c1ccc(C(=O)NCC2CC2)cc1,-3.38
3,NC(=O)c1cc(-c2ccc(F)cc2)cc(-c2ccncc2)c1N,0.41
4,Clc1ccc(CNc2nccc(-c3cnn4ncccc34)n2)cc1,8.27
5,O=C1Nc2ccccc2/C1=C/Nc1ccc(-n2cncn2)cc1,13.5
6,Fc1ccc(-c2ncn(C3CCNCC3)c2-c2ccnc(Oc3ccc(F)c(F)c3)n2)cc1,5.61
7,CN(c1ccc(NC(=O)Nc2c(Cl)cccc2Cl)cc1)c1ccnc(Nc2cccc(CS(C)(=O)=O)c2)n1,4.63
8,NC(=O)Cc1ccccc1Oc1nccc(-c2c(-c3ccc(F)cc3)ncn2C2CCNCC2)n1,5.68
9,CN(C)CCOc1ccc(-c2cc(-c3ccc4c(c3)CCC4=NO)c(-c3ccncc3)o2)cc1,-2.8
10,CN(C)c1ccc2c(c1)/C(=C/Nc1ccc(S(N)(=O)=O)cc1)C(=O)N2,34.9
11,COc1cc(C)c(N(C)C(=O)CN(C)C)cc1Nc1nc(Nc2cccc(F)c2C(N)=O)c2cc[nH]c2n1,-0.94
12,O=C(NCC1CC1)c1ccc(-c2cccc(C(=O)NC3CC3)c2)cc1,2.12
13,COc1cc(N2CCN(C(C)C)CC2)ccc1Nc1nc(Nc2ccc(F)cc2C(=O)NC[C@@H](O)CO)c2cc[nH]c2n1,6.24
14,NC(=O)c1ccc(Oc2nccc(-c3c(-c4ccc(F)cc4)ncn3C3CCNCC3)n2)cc1,1.07
15,COc1cc2ncn(-c3cc(OCCc4ccccc4)c(C(N)=O)s3)c2cc1OC,7.39
16,CCc1cccc(CC)c1/C=C/c1cncc(C(=O)NC)c1,2.13
17,COc1ccc2cc(-c3c(-c4ccncc4)nc(-c4ccc([S+](C)[O-])cc4C)n3C)ccc2c1 (stereo not drawn),-9.96

# Molecular target: Serine/threonine-protein kinase Chk2 (Homo sapiens) (UniProt O96017)
# Settings: at 0.1 µM
# Sequence of Serine/threonine-protein kinase Chk2 (Homo sapiens) (O96017 whole entry): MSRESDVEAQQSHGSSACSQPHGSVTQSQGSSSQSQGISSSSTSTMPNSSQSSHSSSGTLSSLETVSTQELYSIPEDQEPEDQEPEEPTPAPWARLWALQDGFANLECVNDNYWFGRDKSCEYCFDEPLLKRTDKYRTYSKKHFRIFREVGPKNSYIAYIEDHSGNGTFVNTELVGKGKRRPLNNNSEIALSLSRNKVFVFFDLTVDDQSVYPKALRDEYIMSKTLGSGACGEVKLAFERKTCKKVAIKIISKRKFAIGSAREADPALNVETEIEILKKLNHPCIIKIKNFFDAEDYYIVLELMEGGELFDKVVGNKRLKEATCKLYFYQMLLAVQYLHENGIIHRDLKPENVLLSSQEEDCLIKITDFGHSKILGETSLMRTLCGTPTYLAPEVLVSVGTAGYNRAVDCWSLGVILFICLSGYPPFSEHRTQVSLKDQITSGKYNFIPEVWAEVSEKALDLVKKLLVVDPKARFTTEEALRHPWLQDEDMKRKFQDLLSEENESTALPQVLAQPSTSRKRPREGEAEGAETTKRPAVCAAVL
row,SMILES,inhibition [%]
1,O=C(Nc1n[nH]c2cc(-c3ccccc3)ccc12)C1CC1,2.81
2,Cc1ccc(C(=O)NC2CCC2)cc1-c1ccc(C(=O)NCC2CC2)cc1,1.83
3,O=C(Nc1n[nH]c2cc(-c3cc(F)ccc3F)ccc12)C1CC1,2.67
4,CNC(=O)c1cncc(/C=C/c2c(C)cccc2C)c1,-0.74
5,O=C(Nc1n[nH]c2nc(-c3ccc(O)cc3)c(Br)cc12)C1CC1,2.09
6,NS(=O)(=O)c1ccc(N/N=C2\C(=O)Nc3ccc(-c4cnco4)cc32)cc1,0.92
7,Fc1ccc(-c2ncn(CCCN3CCOCC3)c2-c2ccncc2)cc1,-0.55
8,C[C@@H](Oc1cc(-n2cnc3ccc(OCC4CCN(C)CC4)cc32)sc1C(N)=O)c1ccccc1Cl,2.55
9,CCc1ccc(Oc2nccc(-c3c(-c4ccc(F)cc4)ncn3C3CCNCC3)n2)cc1,3.02
10,COc1cccc(/C=N/Nc2ncnc3c2cnn3-c2cccc(OC)c2)c1,3.83
11,COc1ccc2cc(-c3c(-c4ccncc4)nc(-c4ccc(S(C)(=O)=O)cc4C)n3C)ccc2c1,-2.23
12,CS(=O)(=O)CCNCc1ccc(-c2ccc3ncnc(Nc4ccc(OCc5ccccc5)c(Br)c4)c3c2)o1,2.5
13,Fc1ccc(-c2ncn(C3CCNCC3)c2-c2ccnc(Oc3ccc(Oc4ccccc4)cc3)n2)cc1,8.69
14,O=C1Nc2ccc(I)cc2C1=Cc1cc(Br)c(O)c(Br)c1,4.44
15,COc1cc(Nc2ncc3c(C)nc(-c4cccc(Oc5ccccc5)c4)n3n2)cc(OC)c1OC,7.97
16,CN1CCN(CCCNc2nc3ccc(Oc4ccc(NC(=O)Nc5cc(C(F)(F)F)ccc5F)cc4)cc3[nH]2)CC1,1.31
17,COc1cc(Nc2ncc(-c3ccccc3)o2)cc(OC)c1OC,-3.16

row,SMILES,inhibition [%]
1,COc1ccc(C2=C(N3CCc4ccccc43)C(=O)NC2=O)cc1,3.04
2,Cc1ccc(C(=O)NC(C)C)cc1-c1ccc(C(=O)NCC2CC2)cc1,-3.25
3,NC(=O)c1cc(-c2ccc(F)cc2)cc(-c2ccncc2)c1N,3
4,Clc1ccc(CNc2nccc(-c3cnn4ncccc34)n2)cc1,4.34
5,O=C1Nc2ccccc2/C1=C/Nc1ccc(-n2cncn2)cc1,3.98
6,Fc1ccc(-c2ncn(C3CCNCC3)c2-c2ccnc(Oc3ccc(F)c(F)c3)n2)cc1,2.5
7,CN(c1ccc(NC(=O)Nc2c(Cl)cccc2Cl)cc1)c1ccnc(Nc2cccc(CS(C)(=O)=O)c2)n1,10.1
8,NC(=O)Cc1ccccc1Oc1nccc(-c2c(-c3ccc(F)cc3)ncn2C2CCNCC2)n1,4.2
9,CN(C)CCOc1ccc(-c2cc(-c3ccc4c(c3)CCC4=NO)c(-c3ccncc3)o2)cc1,-1.13
10,CN(C)c1ccc2c(c1)/C(=C/Nc1ccc(S(N)(=O)=O)cc1)C(=O)N2,1.42
11,COc1cc(C)c(N(C)C(=O)CN(C)C)cc1Nc1nc(Nc2cccc(F)c2C(N)=O)c2cc[nH]c2n1,2.55
12,O=C(NCC1CC1)c1ccc(-c2cccc(C(=O)NC3CC3)c2)cc1,0.96
13,COc1cc(N2CCN(C(C)C)CC2)ccc1Nc1nc(Nc2ccc(F)cc2C(=O)NC[C@@H](O)CO)c2cc[nH]c2n1,17.2
14,NC(=O)c1ccc(Oc2nccc(-c3c(-c4ccc(F)cc4)ncn3C3CCNCC3)n2)cc1,-1.09
15,COc1cc2ncn(-c3cc(OCCc4ccccc4)c(C(N)=O)s3)c2cc1OC,1.58
16,CCc1cccc(CC)c1/C=C/c1cncc(C(=O)NC)c1,1.58
17,COc1ccc2cc(-c3c(-c4ccncc4)nc(-c4ccc([S+](C)[O-])cc4C)n3C)ccc2c1 (stereo not drawn),-6.42

# — ChEMBL document CHEMBL1961873, “Compounds: GSK PKIS; Assays: Nanosyn kinase panel” (2012)
